Source: PubChem
EPAC1 ag – qHTS for Agonist of cAMP-regulated guanine nucleotide exchange factor 3 (EPAC1): primary screen. AID 720707, 2013. Potency, µM (highest dose often 154 µM), hits mostly activators. hit rate 0.073% among 360,000. EPAC1 agonist qHTS, biochemical assay; response scale: 100% = response to 6.5 mM cAMP; note: nearly all actives have a fitted effect of over 60% in size
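Normalized to 6.5 mM cAMP, activity reflects EPAC1-catalysed release of BODIPY-GDP from Rap1B, followed kinetically over 30 min at 480 nm excitation, 540 nm emission. Reaction contained 100 nM EPAC1, 250 nM Rap1B-BODIPY-GDP, 50 uM GDP.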
BRCA1 expr act – qHTS Assay to Identify Small Molecule Activators of BRCA1 Expression. MCF7-BRCA1-FFLuc reporter, luminescence, 48 h; response scale: scaled: vehicle 0%, 10 µM genistein 100%. Potency, µM (titrated, usually from 46.1 µM), actives largely listed as activators. hit rate 1.1% among 380,000. AID 624202, 2012; note: nearly all actives have a fitted effect of over 80% in size
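Activators of BRCA1 expression were detected as increased firefly luciferase luminescence in engineered MCF7 cells after 48 h compound incubation. Signals were scaled to genistein 10 microM as full activation.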
EPAC2 ag – qHTS for Agonist of cAMP-regulated guanine nucleotide exchange factor 4 (EPAC2): primary screen | Rap guanine nucleotide exchange factor 4 (Homo sapiens), Q8WZA2 | EPAC2 activation, biochemical qHTS; response scale: 100% = 6.5 mM cAMP response | Potency, µM (highest dose often 154 µM), actives largely listed as activators | hit rate 0.079% among 360,000; note: nearly all actives have a fitted effect of over 50% in size
Target sequence (Q8WZA2 whole entry, looked up): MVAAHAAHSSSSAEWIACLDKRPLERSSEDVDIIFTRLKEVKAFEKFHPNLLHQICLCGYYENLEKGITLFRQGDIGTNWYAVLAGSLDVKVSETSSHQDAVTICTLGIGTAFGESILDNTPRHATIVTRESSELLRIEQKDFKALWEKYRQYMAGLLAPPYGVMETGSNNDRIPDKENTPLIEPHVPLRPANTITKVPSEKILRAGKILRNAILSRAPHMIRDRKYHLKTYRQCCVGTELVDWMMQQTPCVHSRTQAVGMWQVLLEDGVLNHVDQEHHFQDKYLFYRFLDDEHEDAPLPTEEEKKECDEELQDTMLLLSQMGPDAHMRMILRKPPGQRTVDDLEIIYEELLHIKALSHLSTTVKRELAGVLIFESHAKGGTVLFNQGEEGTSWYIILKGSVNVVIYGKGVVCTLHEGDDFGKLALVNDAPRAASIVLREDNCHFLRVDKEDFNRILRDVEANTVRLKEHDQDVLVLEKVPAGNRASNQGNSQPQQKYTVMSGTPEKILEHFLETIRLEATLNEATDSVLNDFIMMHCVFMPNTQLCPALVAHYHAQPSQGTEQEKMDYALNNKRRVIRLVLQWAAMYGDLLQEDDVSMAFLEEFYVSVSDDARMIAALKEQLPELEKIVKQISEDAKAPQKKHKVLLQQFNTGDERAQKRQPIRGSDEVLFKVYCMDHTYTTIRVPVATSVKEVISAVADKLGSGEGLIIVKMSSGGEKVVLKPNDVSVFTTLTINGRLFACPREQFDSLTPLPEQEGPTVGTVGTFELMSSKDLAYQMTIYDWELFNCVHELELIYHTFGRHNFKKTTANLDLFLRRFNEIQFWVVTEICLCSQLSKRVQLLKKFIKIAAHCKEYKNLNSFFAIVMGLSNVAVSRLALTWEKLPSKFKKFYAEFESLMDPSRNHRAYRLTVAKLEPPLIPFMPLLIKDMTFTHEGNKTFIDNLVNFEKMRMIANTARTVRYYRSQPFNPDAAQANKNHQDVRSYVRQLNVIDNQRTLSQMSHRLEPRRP
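Readout is BODIPY fluorescence (480 nm excitation, 540 nm emission), which falls as labeled GDP is exchanged off Rap1B. EPAC2 at 100 nM acted on 250 nM RAP1B-BODIPY-GDP with 50 uM GDP present.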
RGS4 inhibitor – Inhibitors of Regulator of G Protein Signaling (RGS) 4: qHTS; Regulator of G-protein signaling 4 (Homo sapiens), P49798; Transcreener GDP fluorescence polarization, RGS4-accelerated GTP hydrolysis; Potency, µM (top dose mostly 114 µM), usual class: inhibitors; hit rate 0.039% among 390,000; note: nearly all actives have a fitted effect of over 75% in size
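MLSMR compounds (23 nl, pin-transferred) preincubated 10 min at room temperature with a 500nM (2x) first reagent, then RGS4 at 900nM (2x) plus Transcreener GDP mix added; fluorescence polarization (620/688 nm) read before and after 90 min at 30 °C.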
EPAC1 antagonist – qHTS for Antagonist of cAMP-regulated guanine nucleotide exchange factor 3 (EPAC1): primary screen. EPAC1 GEF assay, Rap1b-BODIPY-GDP exchange fluorescence. AID 720709, 2013. Rap guanine nucleotide exchange factor 3 (Homo sapiens), O95398. Potency, µM (doses to about 115 µM), usual class: inhibitors. hit rate 0.14% among 360,000; note: nearly all actives have a fitted effect of over 50% in size
EPAC2 antagonist – qHTS for Antagonist of cAMP-regulated guanine nucleotide exchange factor 2 (EPAC2): primary screen; Rap guanine nucleotide exchange factor 4 (Homo sapiens), Q8WZA2; EPAC2 GEF exchange of Rap1B-BODIPY-GDP, fluorescence; Potency, µM (series often up to 114 µM), usual class: inhibitors; hit rate 0.18% among 360,000; AID 720708, 2013; note: nearly all actives have a fitted effect of over 45% in size
Hits are given with their value; 0 = inactive; ? = inconclusive; - = not tested or not shown; ! = repeats disagree; [ ] = remark or other dose. Hits are enriched below; roughly 1.3% of the tested compounds scored in any of these assays. Calls come from the whole dose curve; as a rule, active = well fitted curve in the direction sought with a large enough effect; inconclusive = small, poorly fitted or top-dose-only effect, or another doubt; inactive = no such curve, though single readings can be large; an effect the other way counts as inactive or inconclusive.

SMILES | EPAC1 ag | BRCA1 expr act | EPAC2 ag | RGS4 inhibitor | EPAC1 antagonist | EPAC2 antagonist
CC(=O)C(/C=N/c1cc(-c2ccc(C)cc2)nn1-c1ccccc1)=C(\C)O | 0 | 4µM | 0 | 0 | 0 | 0
CN(C)C(=O)c1cc(C(=O)c2ccc(F)cc2Cl)c[nH]1 | 0 | 0 | 0 | 0 | 0 | 0
O=C(CSc1nnc(-c2ccc(OC(F)F)cc2)o1)N1CCOCC1 | 0 | 13µM | 0 | 0 | 0 | 0
CCn1c(COc2ccccc2C)nc2ccccc21 | 0 | 7.9µM | 0 | 0 | ? | 0
S=C(NCCc1cccc(Cl)c1)NC1CCCCC1 | 0 | 3.16µM | 0 | 0 | 0 | 0
CCN1/C(=C/C=C/c2sc3ccccc3[n+]2CC)Sc2ccccc21 | 0 | 0 | 0 | 0 | 0 | 0
CCn1c(O)c(C=Nc2ccccc2)sc1=S | 0 | 3.2µM | 0 | 0 | 0 | 0
O=C1C(Cl)=C(NCCCN2CCOCC2)C(=O)N1CCc1ccccc1 | 0 | 0 | 0 | 0 | 0 | 0
O=C(NC(=S)Nc1cccc([N+](=O)[O-])c1)c1ccccc1 | 0 | 11µM | 0 | 0 | 0 | 0
CCOC(=O)c1cccc(NC(=O)c2cnccn2)c1 | 0 | 0 | 0 | 0 | 0 | 0
O=C(Nc1ccccc1F)NC1CCCCCCC1 | 0 | 3.55µM | 0 | 0 | 0 | 0
COc1ccc(OC)c(NC(=O)CCOc2cccc(C)c2)c1 | 0 | 0 | 0 | 0 | ? | ?
O=C1C(Cl)=C(NCCc2ccccc2)C(=O)N1CCc1ccccc1 | 0 | 7.9µM | 0 | 0 | 0 | 0
CCc1cccc(CC)c1N1C(=O)COCC1=O | 0 | 0 | 0 | - | 0 | 0
O=C(c1cc(-c2ccccc2)on1)N1CCN(C(=O)c2ccco2)CC1 | 0 | 0 | 0 | 0 | 0 | 0
COc1cccc(COc2ncnc3sccc23)c1 | 0 | 0 | 0 | 0 | 0 | 0
Cn1cc([C@]2(O)C(=O)Nc3ccc(OC(F)(F)F)cc32)c2ccccc21 | 0 | - | 0 | - | 0 | 22µM
COc1ccc(C(=O)O/N=C(\N)c2ccc(OC)c(OC)c2)cc1 | 0 | 13µM | 0 | 0 | 0 | 0
CCOc1cc(/C=C2\C(=N)N3N=C(N4CCCCC4)SC3=NC2=O)ccc1OC(=O)c1ccco1 | 0 | 0 | 0 | ? | ? | 0
CCn1c(CNC(C)=O)nnc1SCC(=O)c1ccc(Br)cc1 | 0 | 0 | 0 | ? | 0 | 0
C/C(=N/NC(=O)c1ccc2c(c1)OCO2)c1cccc([N+](=O)[O-])c1 | 0 | 5µM | 0 | 0 | 0 | 0
COc1ccc([N+](=O)[O-])cc1NCc1ccccc1C | 0 | 0 | 0 | 0 | 0 | 0
CCCC(=O)NC(c1ccc(Cl)cc1Cl)c1ccc2cccnc2c1O (configuration not stated) | 0 | 0 | 0 | 0 | 0 | 0
c1ccc(Oc2cc(-c3ccccc3)ncn2)cc1 | 0 | 11µM | 0 | 0 | 0 | 0
CN(C)c1ccc(C=c2c3ccccc3n3c2c2ccccc2[n+]3C)cc1 | 0 | 0 | ? | ? | 50.1µM | 44.7µM
SMILES | EPAC1 ag | BRCA1 expr act | EPAC2 ag | RGS4 inhibitor | EPAC1 antagonist | EPAC2 antagonist
COc1cc2cc(CCCOC(=O)c3ccco3)oc(=O)c2cc1OC | 0 | 0 | 0 | 0 | 0 | 0
Nc1nnc(-c2ccc(Cl)cc2Cl)s1 | 0 | 10µM | 0 | 0 | 0 | 0
CC(C)NC(=O)c1ccccc1NC(=O)c1nsc2ccccc12 | - | - | - | 0 | - | -
Cn1c(-c2ccc(F)cc2)cnc1SCC(=O)Nc1ccccc1 | 0 | 0 | 0 | 0 | 0 | 0
O=C(NCc1nc2ccccc2[nH]1)C1=C[C@H](C2CCCCC2)C[C@H](OCc2ccc(CO)cc2)O1 | 0 | 0 | 0 | 0 | 0 | 0
O=[N+]([O-])c1cc(C=NN2CCCCCC2)ccc1Cl | 0 | 2.82µM | 0 | 0 | 0 | 0
O=C(Nc1cccn2ncnc12)c1ccc(Cl)cc1 | 0 | 0 | 0 | 0 | 0 | 0
CCOCCCNC(=O)c1ccc2c(c1)ncn2C1CCCC1 | 0 | ? | 0 | 0 | 0 | 0
CCOC(=O)Cc1csc(N/N=C/c2cccc([N+](=O)[O-])c2)n1 | 0 | 0 | 0 | 0 | 0 | 0
CCN(CC)CCCC(C)Nc1c2ccc(Cl)cc2nc2ccc(OC)cc12 (configuration not stated) | - | 0 | - | 21µM | - | -
CC(C)(C)c1ccc(-c2nc(C#N)c(NCCCn3ccnc3)o2)cc1 | 0 | 0 | 0 | 0 | 0 | 0
COc1ccc(C)cc1NC(=O)c1ccccc1NS(=O)(=O)c1ccc(Cl)s1 | 0 | 0 | 0 | 0 | 0 | 31.6µM
COC(=O)c1sc2nc3c(cc2c1N)COC(C)(C)C3 | 0 | 4.47µM | 0 | 0 | 0 | 0
Cc1[nH]c2ccc(Br)cc2c(=O)c1CN1CCCCCC1 | 0 | 0 | 0 | 0 | 0 | 0
CC(C1CC1)N(C(=O)c1ccccc1O)c1ccccc1 (configuration not stated) | 0 | 0 | 0 | 0 | 0 | 0
O=C(Nc1ccc(Cl)cc1)N1CC=CCC1 | 0 | 7.94µM | 0 | 0 | 0 | 0
O=C(NCC(=O)N1CCN(c2ncccn2)CC1)c1ccccc1F | 0 | 7.9µM | 0 | 0 | 0 | 0
Cc1[nH]c2ccccc2c1C(=O)C(=O)Nc1ccc2c(c1)OCCO2 | 0 | 10µM | 0 | 0 | 0 | 0
Brc1csc(/C=N/Nc2nc3ccccc3s2)c1 | 0 | 0 | 0 | 0 | 0 | 0
COCC(=O)Nc1ccc(S(=O)(=O)Nc2nccs2)cc1 | 0 | 0 | 0 | 0 | 0 | 0
CC1(Cc2ccccc2OC(F)(F)F)C(=O)Nc2ccc(OC(F)(F)F)cc21 (configuration not stated) | 0 | 0 | 0 | - | ? | ?
O=C(Nc1ccc(F)c(Cl)c1)N1CCCC1 | 0 | 0 | 0 | 0 | 0 | 0
O=C(CNC(=O)c1ccco1)Nc1ccncc1 | 0 | 0 | 0 | 0 | 0 | 0
c1ccc(OCCOc2ncnc3sccc23)cc1 | 0 | 7.08µM | 0 | 0 | 0 | 0
